Experimental data taken from the supplement of paper PMC7801607.

tested on: CHO; experiment: % viability of CHO cells (MTT); higher = less toxic; conditions: 20 µM; 48 h
Method in brief: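 After overnight attachment of CHO cells seeded at 10^6 cells/well in 200 µL, the medium was exchanged for fresh medium holding compound at 2 or 20 µM. Exposure lasted 48 h. Survival was read with the colorimetric tetrazolium (MTT) assay and expressed as percent of untreated cells.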

Point of comparison: `O=C(CSc1nnc(Br)n1-c1ccc(C2CC2)c2ccccc12)Nc1ccc(C(=O)O)cc1Cl`, “% viability of CHO cells” value 61.4%. Against it:
- Clc1cc2nc(C3CCNCC3)n(Cc3ccc(CNCCc4cnc[nH]4)cc3)c2cc1Cl — higher, 96.1%
- O=c1cc(OCc2ccccc2)ccn1Cc1ccccc1 — higher, 98.7%
- Cc1cc(CCCOc2c(C)cc(-c3noc(C(F)(F)F)n3)cc2C)on1 — higher, 125%
- CCC(C)n1ncn(-c2ccc(N3CCN(c4ccc(OCC5COC(Cn6cncn6)(c6ccc(Cl)cc6Cl)O5)cc4)CC3)cc2)c1=O (stereo unspecified) — higher, 119%
- O=C(O)c1ccccc1Sc1ncnc2sc3c(c12)CCC3 — higher, 89.7%
- Cc1nc(Nc2ccc(F)cc2)nc(N2CCc3ccccc3C2C)c1C (stereo unspecified) — higher, 69.7%
- NC(=O)c1nccn([C@@H]2O[C@H](CO)[C@@H](O)[C@H]2O)c1=O — higher, 105%
- Nc1nc(F)nc2c1ncn2[C@H]1O[C@@H](CO)[C@H](O)[C@@H]1O — lower, 4.44%
- NC(=S)N/N=C/c1ncccc1N — lower, 48.6%
- CCCC1(C2CC2)c2cc(Cl)ccc2NC(=O)N1C (stereo unspecified) — lower, 59.9%
- COc1cc(C(C(=O)NC2CCCCC2)N(C(=O)Cc2c[nH]c3ccccc23)c2ccc(C(C)C)cc2)cc(OC)c1OC (stereo unspecified) — higher, 90.4%
- Oc1cccc(C(Nc2nccs2)c2ccc3cccnc3c2O)c1 (stereo unspecified) — lower, 42.1%
- COc1ccc(C)cc1NC(=O)c1ccc(S(=O)(=O)N2CCCCC2)cc1 — higher, 156%
- CCC[C@H](NC(=O)[C@@H]1[C@H]2CCC[C@H]2CN1C(=O)[C@@H](NC(=O)[C@@H](NC(=O)c1cnccn1)C1CCCCC1)C(C)(C)C)C(=O)C(=O)NC1CC1 — higher, 100%
- CC(C)(C)c1ccc(C(Cn2cccc(C(F)(F)F)c2=O)NC2Cc3ccccc3C2)cc1 (stereo unspecified) — higher, 94.3%
- O=C1NC(=O)C(Br)=C1Br — higher, 103%
- CC(C)Nc1nc2cc(Cl)c(Cl)cc2n1[C@H]1O[C@@H](CO)[C@H](O)[C@@H]1O — lower, 56.9%
- C=C[C@]1(C)C[C@@H](OC(=O)CS[C@@H]2C[C@H]3CC[C@@H](C2)N3C)[C@]2(C)[C@H](C)CC[C@]3(CCC(=O)[C@H]32)[C@@H](C)[C@@H]1O — lower, 48.9%
- CCCCCCC1c2ccc(O)cc2Oc2cc(O)ccc21 — lower, 49.3%
- O=C(NCc1ncc(C(F)(F)F)cc1Cl)c1c(Cl)cccc1Cl — higher, 72.6%
- CN(C)CCNC(=O)c1cccc2cccnc12 — lower, 19.6%
- CC(C)CCN1C(=O)C(C2=NS(=O)(=O)c3cc(NS(C)(=O)=O)ccc3N2)=C(O)[C@@H]2[C@H]3CC[C@H](C3)[C@@H]21 — higher, 109%
- CC(C)(C)c1ccc(C(=O)NC(=O)N2CCCc3ccccc32)cc1 — higher, 101%
- Cc1nc2ccc(Oc3ccccc3)cc2c2c1CCN2CCc1ccccc1 — lower, -1.21%
- Cc1c(OCC(F)(F)F)ccnc1CS(=O)c1nc2ccccc2[nH]1 (stereo unspecified) — higher, 96.9%
- O=C(CP(=O)(O)O)NCCc1cccc(Oc2ccccc2)c1 — higher, 84.2%
- N[C@@H]1CN(c2c(F)cc3c(=O)c(C(=O)O)cn([C@@H]4C[C@@H]4F)c3c2Cl)CC12CC2 — higher, 69.3%
- CCOC(=O)Nc1cc(NC(C)CC(C)CN(CC)CC)c2nc(-c3ccccc3)c(-c3ccccc3)nc2n1 (stereo unspecified) — higher, 116%
- O=S(=O)(NCB(O)O)c1cc2c(Cl)ccc(Cl)c2s1 — lower, 59.2%
- CN(C)CC(=O)Nc1ccc2[nH]c(=O)c3ccccc3c2c1 — higher, 109%
- Cc1nc(-c2ccc(C3N(C)c4ccc(F)cc4C(=O)N3c3ccccc3)s2)cs1 (stereo unspecified) — higher, 95.9%
- CCc1cc(Nc2cc(=O)n(CCN3CCN(C(=O)c4ccccc4)CC3)c(=O)[nH]2)ccc1C — higher, 103%
- CCOC(=O)N[C@@H]1CC[C@@H]2[C@@H](C1)C[C@H]1C(=O)O[C@H](C)[C@H]1[C@H]2/C=C/c1ccc(-c2cccc(F)c2)cn1 — higher, 62.2%
- O=C(N[C@H](Cc1cccc2ccccc12)C(=O)NCCc1c[nH]cn1)C1Cc2ccccc2C1 — higher, 97.8%
- Cc1nc(N(C)C(=O)Cc2ccc(-c3ccccn3)cc2)sc1S(N)(=O)=O — lower, 59.1%
- COc1ccc(C[C@@H](C)[C@@H](C)Cc2ccc(OC)c(OC)c2)cc1OC — higher, 77.7%
- Nc1nnnn1CCOc1c2[nH]c3ccc(Cl)cc3c2cc2c1[nH]c1ccc(Cl)cc12 — higher, 121%

tested on: HepG2-A16-CD81; experiment: % inhibition of HepG2 viability (CellTiter-Glo); higher = more toxic; conditions: 5 µM;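 also: HepG2-A16-CD81 hepatoma cells plated as in the liver-stage assay but without sporozoites, with DMSO wells as negative and 25 µM puromycin as positive control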

Point of comparison: `CC(C)(C)c1ccc(C(Cn2cccc(C(F)(F)F)c2=O)NC2Cc3ccccc3C2)cc1` (stereo unspecified), “% inhibition of HepG2 viability” value -1.5%. Against it:
- Clc1cc2nc(C3CCNCC3)n(Cc3ccc(CNCCc4cnc[nH]4)cc3)c2cc1Cl — higher, 2.02%
- O=c1cc(OCc2ccccc2)ccn1Cc1ccccc1 — lower, -3.88%
- Cc1cc(CCCOc2c(C)cc(-c3noc(C(F)(F)F)n3)cc2C)on1 — higher, 7.06%
- CCC(C)n1ncn(-c2ccc(N3CCN(c4ccc(OCC5COC(Cn6cncn6)(c6ccc(Cl)cc6Cl)O5)cc4)CC3)cc2)c1=O (stereo unspecified) — higher, 26.2%
- O=C(O)c1ccccc1Sc1ncnc2sc3c(c12)CCC3 — higher, 4.01%
- Cc1nc(Nc2ccc(F)cc2)nc(N2CCc3ccccc3C2C)c1C (stereo unspecified) — higher, 8.08%
- NC(=O)c1nccn([C@@H]2O[C@H](CO)[C@@H](O)[C@H]2O)c1=O — higher, 4.39%
- Nc1nc(F)nc2c1ncn2[C@H]1O[C@@H](CO)[C@H](O)[C@@H]1O — higher, 77.8%
- NC(=S)N/N=C/c1ncccc1N — lower, -22.6%
- CCCC1(C2CC2)c2cc(Cl)ccc2NC(=O)N1C (stereo unspecified) — higher, 1.91%
- COc1cc(C(C(=O)NC2CCCCC2)N(C(=O)Cc2c[nH]c3ccccc23)c2ccc(C(C)C)cc2)cc(OC)c1OC (stereo unspecified) — higher, 1.92%
- Oc1cccc(C(Nc2nccs2)c2ccc3cccnc3c2O)c1 (stereo unspecified) — higher, 9.72%
- COc1ccc(C)cc1NC(=O)c1ccc(S(=O)(=O)N2CCCCC2)cc1 — higher, 6.14%
- CCC[C@H](NC(=O)[C@@H]1[C@H]2CCC[C@H]2CN1C(=O)[C@@H](NC(=O)[C@@H](NC(=O)c1cnccn1)C1CCCCC1)C(C)(C)C)C(=O)C(=O)NC1CC1 — lower, -4.56%
- O=C(CSc1nnc(Br)n1-c1ccc(C2CC2)c2ccccc12)Nc1ccc(C(=O)O)cc1Cl — lower, -1.62%
- O=C1NC(=O)C(Br)=C1Br — higher, 5.44%
- CC(C)Nc1nc2cc(Cl)c(Cl)cc2n1[C@H]1O[C@@H](CO)[C@H](O)[C@@H]1O — lower, -5.75%
- C=C[C@]1(C)C[C@@H](OC(=O)CS[C@@H]2C[C@H]3CC[C@@H](C2)N3C)[C@]2(C)[C@H](C)CC[C@]3(CCC(=O)[C@H]32)[C@@H](C)[C@@H]1O — higher, 7.56%
- CCCCCCC1c2ccc(O)cc2Oc2cc(O)ccc21 — higher, 11.4%
- O=C(NCc1ncc(C(F)(F)F)cc1Cl)c1c(Cl)cccc1Cl — higher, 2.83%
- CN(C)CCNC(=O)c1cccc2cccnc12 — higher, -1.05%
- CC(C)CCN1C(=O)C(C2=NS(=O)(=O)c3cc(NS(C)(=O)=O)ccc3N2)=C(O)[C@@H]2[C@H]3CC[C@H](C3)[C@@H]21 — higher, 6.58%
- CC(C)(C)c1ccc(C(=O)NC(=O)N2CCCc3ccccc32)cc1 — higher, -0.159%
- Cc1nc2ccc(Oc3ccccc3)cc2c2c1CCN2CCc1ccccc1 — higher, 2.52%
- Cc1c(OCC(F)(F)F)ccnc1CS(=O)c1nc2ccccc2[nH]1 (stereo unspecified) — higher, 1.82%
- O=C(CP(=O)(O)O)NCCc1cccc(Oc2ccccc2)c1 — higher, 0.91%
- N[C@@H]1CN(c2c(F)cc3c(=O)c(C(=O)O)cn([C@@H]4C[C@@H]4F)c3c2Cl)CC12CC2 — lower, -1.55%
- CCOC(=O)Nc1cc(NC(C)CC(C)CN(CC)CC)c2nc(-c3ccccc3)c(-c3ccccc3)nc2n1 (stereo unspecified) — higher, 12.9%
- O=S(=O)(NCB(O)O)c1cc2c(Cl)ccc(Cl)c2s1 — higher, 30.9%
- CN(C)CC(=O)Nc1ccc2[nH]c(=O)c3ccccc3c2c1 — lower, -2.53%
- Cc1nc(-c2ccc(C3N(C)c4ccc(F)cc4C(=O)N3c3ccccc3)s2)cs1 (stereo unspecified) — higher, 12.5%
- CCc1cc(Nc2cc(=O)n(CCN3CCN(C(=O)c4ccccc4)CC3)c(=O)[nH]2)ccc1C — higher, -1.38%
- CCOC(=O)N[C@@H]1CC[C@@H]2[C@@H](C1)C[C@H]1C(=O)O[C@H](C)[C@H]1[C@H]2/C=C/c1ccc(-c2cccc(F)c2)cn1 — higher, 7.92%
- O=C(N[C@H](Cc1cccc2ccccc12)C(=O)NCCc1c[nH]cn1)C1Cc2ccccc2C1 — higher, 0.483%
- Cc1nc(N(C)C(=O)Cc2ccc(-c3ccccn3)cc2)sc1S(N)(=O)=O — higher, -0.405%
- COc1ccc(C[C@@H](C)[C@@H](C)Cc2ccc(OC)c(OC)c2)cc1OC — higher, 5.15%
- Nc1nnnn1CCOc1c2[nH]c3ccc(Cl)cc3c2cc2c1[nH]c1ccc(Cl)cc12 — higher, 5.71%
